Screening data: PubChem, several laboratories
CYP2C19 inhib: blockers of cytochrome P450 2C19 activity – biochemical, luminescence, ADME assay, primary screen | P33261 | CYP2C19 Supersomes, luciferin-H EGE luminescence, 30 min | inhibition, % at 5 µM | hit rate 21% among 96,000 | AID 778, 2007;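 active = CYP2C19 inhibition above a set limit at 5 µM in the primary screen, cut at about 50% in these data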;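 note: plate controls were negative control wells for no effect and 2.5 mM tranylcypromine positive control for full effect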
D1 mod: D1 CRE-luciferase signal change, two-sided – cell-based, HEK293 D1, dopamine EC30, D1 allosteric modulator project, primary screen. AID 641, 2007. B-score at 10 µM. hit rate 5.9% among 58,000. dopamine EC30 potentiation; actives deviate in either direction;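 active = luminescence count or its row- and column-corrected plate score outside the 99.7% band of the plate's sample wells, on either side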
CYP2C9 activ: human CYP2C9 activators, primary screen, biochemical, luminescence; Cytochrome P450 2C9 (Homo sapiens), P11712; recombinant CYP2C9, luciferin-H conversion; stronger effect = higher value; factor 1 = untreated enzyme, 0 = blocked; activation factor at 5 µM; hit rate 1.4% among 96,000; AID 1024, 2008;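 active = activation factor of 2 or more for CYP2C9 at a 5 µM dose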;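 note: 0 = sulfaphenazole-blocked wells and 1 = vehicle-only wells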
CYP2C9 inh: blockers of cytochrome P450 2C9 activity – biochemical, luminescence, ADME assay, primary screen | P11712 | CYP2C9 Supersomes, luciferin-H conversion | inhibition, % at 5 µM | hit rate 20% among 96,000;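 active = blocking of liver enzyme CYP2C9 beyond about 50% at 5 µM, limit read from the data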
DAT uptake mod: changed hDAT dopamine uptake under cocaine IC80, either direction, primary screen, cocaine antagonist project, cell-based, LLC-PK1 hDAT, [14C]-dopamine uptake, MLSMR; AID 449768, 2010; Sodium-dependent dopamine transporter (Homo sapiens), Q01959; LLC-PK1 hDAT cells, [14C]-dopamine uptake with cocaine IC80; actives deviate in either direction; B-score at 10 µM; hit rate 1.3% among 110,000;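 active = Z score or B-score, a plate-position-corrected score, falls beyond the plate's 99.7% confidence bounds, in either direction; inactive = both scores lie inside the 99.7% bounds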;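 note: scored against the spread of the other compound wells on the same plate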
Target sequence (Q01959 whole entry, looked up): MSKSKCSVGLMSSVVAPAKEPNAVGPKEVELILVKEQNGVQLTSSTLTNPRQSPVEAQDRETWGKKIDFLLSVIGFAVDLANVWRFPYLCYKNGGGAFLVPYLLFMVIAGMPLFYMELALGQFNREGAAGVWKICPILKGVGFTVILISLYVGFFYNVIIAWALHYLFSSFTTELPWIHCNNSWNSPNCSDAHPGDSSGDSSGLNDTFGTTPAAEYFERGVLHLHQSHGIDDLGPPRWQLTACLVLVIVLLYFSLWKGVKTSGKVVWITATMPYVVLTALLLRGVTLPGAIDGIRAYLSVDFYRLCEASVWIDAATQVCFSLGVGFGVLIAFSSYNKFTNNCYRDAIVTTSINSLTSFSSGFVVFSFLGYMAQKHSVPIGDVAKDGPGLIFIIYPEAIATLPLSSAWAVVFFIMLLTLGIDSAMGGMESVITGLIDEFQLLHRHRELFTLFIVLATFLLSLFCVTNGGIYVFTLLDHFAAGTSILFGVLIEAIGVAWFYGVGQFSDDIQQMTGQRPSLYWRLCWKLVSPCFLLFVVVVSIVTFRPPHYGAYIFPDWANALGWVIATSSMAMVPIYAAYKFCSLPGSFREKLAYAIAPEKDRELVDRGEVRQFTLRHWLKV
CYP2C19 activ: human CYP2C19 activators, primary screen, biochemical, luminescence; Cytochrome P450 2C19 (Homo sapiens), P33261; recombinant CYP2C19, luciferin-H EGE luminescence; stronger effect = higher value; 0 = fully inhibited enzyme, 1 = untreated enzyme; activation factor at 5 µM; 96,000 tested, under 10 active;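 active = activation factor of at least 2 at 5 µM in the primary screen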;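 note: 0 = wells with 2.5 mM tranylcypromine and 1 = vehicle-only wells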
An asterisk follows results filed as active; x = no result shown. Shown are actives, neighbours in structure and some others; about 28% of the full set was active somewhere.

SMILES	CYP2C19 inhib	D1 mod	CYP2C9 activ	CYP2C9 inh	DAT uptake mod	CYP2C19 activ
COc1ccc(NC(=O)C(C/C=C(/C)Cl)C(C)=O)cc1 (stereo not drawn)	x	x	x	x	0.64	x
Cc1ccc(S(=O)(=O)N2CCc3ccccc3C2CN2C(=O)c3ccccc3C2=O)cc1 (stereo not drawn)	71*	x	0.5	47	-0.13	0.3
COc1cc(-c2noc(CCCC(=O)NC3CCCCC3)n2)cc(OC)c1OC	66*	x	0.9	9	2.3	0.3
O=C(Cc1c[nH]c2ccccc12)Nc1nccs1	55*	0.072	0.8	21	-0.3	0.5
CCOC(=O)c1sc(N)c(C#N)c1COC(=O)CNC(=O)c1ccccc1	42	2.4	0.3	73*	-0.03	0.6
O=C(CCCn1c(=O)c2sccc2n(Cc2cc(=O)n3ccccc3n2)c1=O)NCc1ccco1	16	-0.027	0.3	66*	-0.51	0.8
Cc1cccc(-n2c(O)c(C=Nc3c(C)n(C)n(-c4ccccc4)c3=O)c3ccccc3c2=O)n1	16	0.31	0.6	36	3.8*	0.8
O=C(COc1ccc(Cl)cc1)N1CCCC1	x	x	x	x	1	x
Cc1cc(C)c(S(=O)(=O)c2ccccc2)c(OC(=O)c2cc(F)c(F)cc2Cl)n1	3	x	0.9	7	0.088	1
Cn1c(SCC(=O)Nc2cccc3ccccc23)nc(O)cc1=O	-5	-0.6	0.9	6	0.91	1.1
CN1c2ccccc2C(C)(C)C12C=Cc1cc(O)ccc1O2 (stereo not drawn)	76*	-1.6	0.4	61*	1.5	0.2
CCCCOc1nc2ccccc2nc1C(C#N)S(=O)(=O)c1ccccc1 (stereo not drawn)	78*	-0.55	0.2	77*	-0.72	0.2
Cc1nn(Cc2cccc(C(=O)NC(C)c3ccc(C(C)(C)C)cc3)c2)c(C)c1[N+](=O)[O-] (stereo not drawn)	78*	x	0.1	87*	1.3	0.2
CCCNC(=S)Nc1ccc(Oc2ccccc2)cc1	68*	x	0.6	42	0.028	0.3
CC(=O)OCCNC(=O)Cn1cnc2c1c(=O)n(C)c(=O)n2C	-9	0.046	1.2	-20	-0.46	1.1
COc1ccc2c(CC(=O)N3CCc4ccccc43)coc2c1	64*	x	0.9	14	-0.18	0.4
O=C(CCCn1c(=O)[nH]c2cc(Cl)ccc2c1=O)NCCC1=CCCCC1	5	x	1	-4	0.44	1
Clc1ccc(C2CC(c3ccccc3)Nc3ncnn32)cc1 (stereo not drawn)	75*	1.2	0.7	32	0.14	0.2
COc1c(C(CC(C)C)OC(C)=O)ccc2c1C(=O)OCc1cc(C)cc(O)c1O2 (stereo not drawn)	x	x	x	x	0.54	x
Cc1ccc(-n2c(SCC(=O)Nc3ccc4c(c3)OCO4)nnc2-c2cccs2)cc1	18	0.72	1	2	-0.4	0.8
CCOC(=O)c1ccccc1NC(=O)c1ccccc1N(C)S(C)(=O)=O	76*	-0.0028	0.6	43	x	0.2
CCc1cccc(N(C)C(N)=Nc2cccc3ccccc23)c1	x	x	x	x	0.7	x
COc1ccc(Br)cc1/C=C/C(=O)Nc1c(C)cccc1C	36	x	2.1*	-106	-0.11	0.6
O=CNC(=O)c1ccccc1C(=O)O	-9	x	1.2	-17	-0.44	1.1
COc1cccc(NS(=O)(=O)c2ccc(S(=O)(=O)N3CCOCC3)cc2)c1	93*	0.58	0.3	67*	-0.48	0.1
SMILES	CYP2C19 inhib	D1 mod	CYP2C9 activ	CYP2C9 inh	DAT uptake mod	CYP2C19 activ
COc1cccc(C2/C(=C(/O)c3cnn(-c4ccccc4)c3C)C(=O)C(=O)N2CCN(C)C)c1 (stereo not drawn)	x	-0.095	x	x	x	x
CCOC(=O)c1[nH]c(C)c(C(=O)OCC(=O)N2CCCCC2C)c1C (stereo not drawn)	23	-0.088	0.3	72*	0.097	0.8
C#CCNC(=O)C1=C[C@@H](C2CC2)[C@H](CCCO)[C@@H](OCC)O1	x	x	x	x	-0.16	x
O=C(O)CCc1nc(-c2cccs2)no1	-16	-1.1	1.1	-10	x	1.2
CCOC(=O)Cn1nc(-c2ccccc2)nc1-c1ccccc1	5	-3.5*	0.7	26	0.13	1
Cc1cccc(CN2CCN(C(=O)c3ccccc3F)CC2)c1	99*	-1.5	0.3	68*	1.1	0
CCCC(C)C(=O)Nc1ccc(C(N)=O)cc1 (stereo not drawn)	-14	0.22	1.2	-20	-0.7	1.1
COCCOc1ccc(C(F)(F)F)cc1Nc1nc2ccccc2o1	30	x	0.6	38	-0.39	0.7
CSc1ccccc1NC(=O)CSc1nnnn1-c1ccccc1SC	30	-0.17	3.1*	-209	1	0.7
Cc1ccc(Cn2nc(C)c(NC(=O)C3(C)CC3(Br)Br)c2C)cc1 (stereo not drawn)	x	x	x	x	0.56	x
Cc1nc2ccc(NC(=O)c3cccs3)cc2c(=O)n1Cc1ccc(Cl)cc1	79*	x	0.3	68*	0.024	0.2
CCN(CC)C(=O)c1sc(NC(=O)Cc2ccccc2)c(C#N)c1C	x	x	x	x	2.9	x
C=CCOC(=O)C1=C(C)NC(SC)=C(C#N)C1c1ccc(OCC)cc1 (stereo not drawn)	86*	x	0.1	93*	0.46	0.1
COC(=O)C1=C(N)Oc2cc(C)n(Cc3cccnc3)c(=O)c2C1c1cc(OC)ccc1OC (stereo not drawn)	36	1.2	0.8	23	0.067	0.6
COC(=O)C1CCN(C(c2ccc(OC)c(OC)c2)c2sc3nc(C)nn3c2O)CC1 (stereo not drawn)	19	-0.29	1.1	-7	0.00076	0.8
CCOc1ccc(-c2cc(C(=O)O)c3ccccc3n2)c(OCC)c1	x	0.81	x	x	-0.14	x
CC(C)NS(=O)(=O)c1ccc(OCC(=O)Nc2ccc(F)cc2F)cc1	43	x	0.5	50*	-0.46	0.6
Cc1cccc2cc(CN(Cc3cccnc3)C(=O)c3ccncc3)c(=O)[nH]c12	73*	-0.027	0.4	61*	-0.2	0.3
COc1ccc(S(=O)(=O)c2ccc(O)cc2)cc1	71*	x	2.8*	-183	-0.64	0.3
CCOC(=O)COc1ccc2c(c1)C(=O)CC1(CCN(C(C)=O)CC1)O2	-7	-0.81	1	-1	-0.29	1.1
CC1CCCC2(C1)NC(=S)N(c1ccccc1)N2 (stereo not drawn)	42	x	0.8	21	0.032	0.6
CCCOc1ccc(-c2nc(C#N)c(N3CCN(CC)CC3)o2)cc1	38	-0.087	0.7	26	1.2	0.6
